Laboratory results reported in the supplement of paper PMC11732987, “Enantioselective OTUD7B fragment discovery through chemoproteomics screening and high-throughput optimisation” (Communications Chemistry, 2025).

Assays:
Experiment in all cases: log2 ratio of Biotin-Ahx-Ub-VS probe labelling (fragment/DMSO); higher = less target engagement (more negative = stronger competition), active = hit call of the paper (q ≤ 0.05, log2 ratio ≤ -1)
Settings in all cases: compound concentration: 200 uM; treatment time: 3 h
USP19 = target: T1, USP19 (UniProt O94966)
T1 sequence (whole entry): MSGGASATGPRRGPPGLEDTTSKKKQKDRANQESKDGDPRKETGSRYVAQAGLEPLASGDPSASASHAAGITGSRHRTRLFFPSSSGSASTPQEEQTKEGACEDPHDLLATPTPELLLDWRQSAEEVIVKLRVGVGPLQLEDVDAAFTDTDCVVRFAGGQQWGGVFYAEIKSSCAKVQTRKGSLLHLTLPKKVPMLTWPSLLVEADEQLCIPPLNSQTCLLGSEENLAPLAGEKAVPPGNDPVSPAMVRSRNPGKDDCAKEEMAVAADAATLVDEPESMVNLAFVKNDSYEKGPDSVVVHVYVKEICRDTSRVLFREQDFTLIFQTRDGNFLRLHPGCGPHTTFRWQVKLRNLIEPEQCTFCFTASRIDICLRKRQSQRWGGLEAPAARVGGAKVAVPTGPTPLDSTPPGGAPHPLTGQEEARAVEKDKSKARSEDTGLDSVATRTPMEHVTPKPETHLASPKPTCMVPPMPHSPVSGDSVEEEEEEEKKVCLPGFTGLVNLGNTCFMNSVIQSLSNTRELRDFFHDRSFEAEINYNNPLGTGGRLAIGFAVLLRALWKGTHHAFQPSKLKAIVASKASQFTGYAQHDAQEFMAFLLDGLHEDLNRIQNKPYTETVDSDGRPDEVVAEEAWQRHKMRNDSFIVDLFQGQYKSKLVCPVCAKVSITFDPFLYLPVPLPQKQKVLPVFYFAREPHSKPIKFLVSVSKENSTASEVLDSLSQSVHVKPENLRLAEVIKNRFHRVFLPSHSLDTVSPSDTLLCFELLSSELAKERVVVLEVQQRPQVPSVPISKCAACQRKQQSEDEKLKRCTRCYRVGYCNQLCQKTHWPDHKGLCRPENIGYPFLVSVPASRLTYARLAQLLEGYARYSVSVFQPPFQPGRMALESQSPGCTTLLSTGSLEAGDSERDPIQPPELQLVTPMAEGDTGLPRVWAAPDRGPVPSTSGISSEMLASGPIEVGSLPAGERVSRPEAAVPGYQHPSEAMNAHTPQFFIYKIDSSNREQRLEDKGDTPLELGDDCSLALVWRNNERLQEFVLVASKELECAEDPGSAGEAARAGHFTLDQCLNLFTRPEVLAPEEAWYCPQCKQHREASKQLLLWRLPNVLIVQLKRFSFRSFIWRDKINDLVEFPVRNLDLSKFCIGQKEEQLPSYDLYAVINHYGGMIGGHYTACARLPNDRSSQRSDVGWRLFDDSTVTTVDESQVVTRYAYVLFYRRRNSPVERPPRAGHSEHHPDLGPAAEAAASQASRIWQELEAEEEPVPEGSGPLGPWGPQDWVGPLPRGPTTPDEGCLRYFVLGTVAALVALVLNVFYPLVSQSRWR
How it was run: (§1)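 HEK293T lysate, 495 µg per sample in Tris/CHAPS/IGEPAL buffer with protease inhibitors, was treated in triplicate with fragment at 200 µM or vehicle for 3 h and then with Biotin-Ahx-Ub-VS at 0.5 µM final for 1 h. Labelled DUBs were NeutrAvidin-enriched, digested with LysC and trypsin, and run by diaPASEF LC-MS/MS. Spectronaut label-free quantities were global-median-normalised, and values are average log2 fragment/vehicle ratios by unpaired t-test on proteins with ≥2 unique peptides.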

USP24 = USP24 (UniProt Q9UPU5)
Chain of USP24 (Q9UPU5 whole entry): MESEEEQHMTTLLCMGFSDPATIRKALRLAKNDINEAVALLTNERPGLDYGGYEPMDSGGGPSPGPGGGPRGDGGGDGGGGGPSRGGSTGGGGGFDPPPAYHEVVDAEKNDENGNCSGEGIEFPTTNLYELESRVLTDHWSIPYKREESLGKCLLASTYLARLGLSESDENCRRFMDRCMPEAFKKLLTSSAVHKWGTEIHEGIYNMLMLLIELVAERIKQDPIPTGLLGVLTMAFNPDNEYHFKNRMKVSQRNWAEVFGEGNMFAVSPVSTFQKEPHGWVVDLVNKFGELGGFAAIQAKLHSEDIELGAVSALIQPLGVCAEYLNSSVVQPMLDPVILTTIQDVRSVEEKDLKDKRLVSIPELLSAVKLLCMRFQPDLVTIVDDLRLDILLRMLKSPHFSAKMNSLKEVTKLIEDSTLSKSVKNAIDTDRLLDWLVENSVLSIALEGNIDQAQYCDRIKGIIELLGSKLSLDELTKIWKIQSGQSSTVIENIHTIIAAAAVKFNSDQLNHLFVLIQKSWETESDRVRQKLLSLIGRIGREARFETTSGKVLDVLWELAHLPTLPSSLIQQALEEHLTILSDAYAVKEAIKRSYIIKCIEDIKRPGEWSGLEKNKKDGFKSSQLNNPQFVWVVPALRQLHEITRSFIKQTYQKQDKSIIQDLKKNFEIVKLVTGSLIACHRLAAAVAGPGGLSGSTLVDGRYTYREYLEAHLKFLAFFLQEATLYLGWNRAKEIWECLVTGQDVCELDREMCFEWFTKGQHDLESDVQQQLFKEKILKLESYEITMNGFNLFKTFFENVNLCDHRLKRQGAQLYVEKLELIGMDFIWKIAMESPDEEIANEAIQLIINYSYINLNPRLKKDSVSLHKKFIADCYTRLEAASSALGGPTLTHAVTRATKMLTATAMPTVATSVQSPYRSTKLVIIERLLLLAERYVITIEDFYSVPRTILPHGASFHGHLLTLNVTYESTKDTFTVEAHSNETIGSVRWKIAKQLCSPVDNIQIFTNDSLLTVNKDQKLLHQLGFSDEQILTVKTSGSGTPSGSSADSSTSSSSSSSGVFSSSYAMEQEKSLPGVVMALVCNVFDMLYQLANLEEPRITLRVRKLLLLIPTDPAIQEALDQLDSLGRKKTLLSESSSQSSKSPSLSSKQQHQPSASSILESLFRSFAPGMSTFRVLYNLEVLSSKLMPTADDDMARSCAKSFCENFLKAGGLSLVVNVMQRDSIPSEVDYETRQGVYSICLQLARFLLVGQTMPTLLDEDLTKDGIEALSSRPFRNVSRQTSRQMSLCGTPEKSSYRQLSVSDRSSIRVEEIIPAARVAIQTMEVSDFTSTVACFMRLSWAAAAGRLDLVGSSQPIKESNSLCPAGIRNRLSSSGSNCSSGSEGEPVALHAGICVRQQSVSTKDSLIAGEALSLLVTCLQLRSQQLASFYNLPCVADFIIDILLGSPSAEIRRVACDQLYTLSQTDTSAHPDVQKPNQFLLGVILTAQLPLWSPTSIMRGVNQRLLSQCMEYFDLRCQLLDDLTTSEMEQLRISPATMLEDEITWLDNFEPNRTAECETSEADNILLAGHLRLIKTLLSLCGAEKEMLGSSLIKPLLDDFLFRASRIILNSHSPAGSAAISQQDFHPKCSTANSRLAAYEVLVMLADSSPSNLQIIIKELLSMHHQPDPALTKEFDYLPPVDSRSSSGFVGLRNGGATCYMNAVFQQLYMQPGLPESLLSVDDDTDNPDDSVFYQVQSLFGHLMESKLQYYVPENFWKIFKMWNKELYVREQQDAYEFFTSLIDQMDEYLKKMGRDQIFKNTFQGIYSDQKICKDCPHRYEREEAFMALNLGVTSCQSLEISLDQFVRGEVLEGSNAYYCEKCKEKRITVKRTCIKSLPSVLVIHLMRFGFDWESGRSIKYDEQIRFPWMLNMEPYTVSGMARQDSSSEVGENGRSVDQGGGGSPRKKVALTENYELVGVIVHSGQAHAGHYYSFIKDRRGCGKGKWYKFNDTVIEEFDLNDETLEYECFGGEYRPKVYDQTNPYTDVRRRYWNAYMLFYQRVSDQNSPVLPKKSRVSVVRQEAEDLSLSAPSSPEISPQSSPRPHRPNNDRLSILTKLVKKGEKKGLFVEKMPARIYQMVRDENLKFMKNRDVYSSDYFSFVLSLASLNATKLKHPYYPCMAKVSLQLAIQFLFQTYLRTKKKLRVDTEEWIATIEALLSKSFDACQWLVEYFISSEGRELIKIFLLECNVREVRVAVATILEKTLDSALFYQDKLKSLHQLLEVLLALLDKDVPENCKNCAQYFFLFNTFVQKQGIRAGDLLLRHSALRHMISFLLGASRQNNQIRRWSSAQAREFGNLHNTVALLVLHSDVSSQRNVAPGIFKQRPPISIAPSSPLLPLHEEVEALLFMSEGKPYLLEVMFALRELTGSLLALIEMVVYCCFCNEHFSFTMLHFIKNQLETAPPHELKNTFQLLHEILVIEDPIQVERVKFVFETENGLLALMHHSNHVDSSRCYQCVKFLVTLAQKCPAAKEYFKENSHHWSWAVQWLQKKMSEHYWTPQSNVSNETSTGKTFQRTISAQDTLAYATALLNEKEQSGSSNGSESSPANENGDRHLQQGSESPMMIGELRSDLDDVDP
How it was run: as §1

USP25 = target: T2, USP25 (UniProt Q9UHP3)
T2 sequence (whole entry): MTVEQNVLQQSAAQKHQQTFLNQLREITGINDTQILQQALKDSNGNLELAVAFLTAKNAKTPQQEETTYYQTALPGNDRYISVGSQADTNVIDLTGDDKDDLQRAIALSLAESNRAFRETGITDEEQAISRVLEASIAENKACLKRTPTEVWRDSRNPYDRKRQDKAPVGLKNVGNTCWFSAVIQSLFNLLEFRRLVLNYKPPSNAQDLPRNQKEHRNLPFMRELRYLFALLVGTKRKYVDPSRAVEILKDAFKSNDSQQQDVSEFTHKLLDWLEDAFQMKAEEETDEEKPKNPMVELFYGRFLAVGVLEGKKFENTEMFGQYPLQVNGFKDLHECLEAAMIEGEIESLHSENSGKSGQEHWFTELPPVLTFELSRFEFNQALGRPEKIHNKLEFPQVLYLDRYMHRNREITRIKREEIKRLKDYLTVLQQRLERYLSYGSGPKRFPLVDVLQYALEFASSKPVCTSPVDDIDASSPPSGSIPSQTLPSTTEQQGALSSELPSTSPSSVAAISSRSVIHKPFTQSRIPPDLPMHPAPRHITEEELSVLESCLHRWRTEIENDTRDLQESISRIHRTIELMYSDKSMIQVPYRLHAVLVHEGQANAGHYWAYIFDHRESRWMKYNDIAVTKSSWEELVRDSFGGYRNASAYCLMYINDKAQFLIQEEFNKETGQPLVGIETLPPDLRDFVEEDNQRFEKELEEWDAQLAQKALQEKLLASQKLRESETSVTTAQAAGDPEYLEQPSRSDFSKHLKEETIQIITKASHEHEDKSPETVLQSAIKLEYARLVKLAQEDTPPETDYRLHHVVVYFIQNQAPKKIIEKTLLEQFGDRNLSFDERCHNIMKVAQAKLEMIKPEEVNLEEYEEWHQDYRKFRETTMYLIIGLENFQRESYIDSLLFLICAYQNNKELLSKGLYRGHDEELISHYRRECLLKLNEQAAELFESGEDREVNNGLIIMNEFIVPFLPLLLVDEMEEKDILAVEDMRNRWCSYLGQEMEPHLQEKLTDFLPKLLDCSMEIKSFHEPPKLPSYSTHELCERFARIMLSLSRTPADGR
How it was run: as §1

USP28 = target: T3, USP28 (UniProt Q96RU2)
T3 sequence (whole entry): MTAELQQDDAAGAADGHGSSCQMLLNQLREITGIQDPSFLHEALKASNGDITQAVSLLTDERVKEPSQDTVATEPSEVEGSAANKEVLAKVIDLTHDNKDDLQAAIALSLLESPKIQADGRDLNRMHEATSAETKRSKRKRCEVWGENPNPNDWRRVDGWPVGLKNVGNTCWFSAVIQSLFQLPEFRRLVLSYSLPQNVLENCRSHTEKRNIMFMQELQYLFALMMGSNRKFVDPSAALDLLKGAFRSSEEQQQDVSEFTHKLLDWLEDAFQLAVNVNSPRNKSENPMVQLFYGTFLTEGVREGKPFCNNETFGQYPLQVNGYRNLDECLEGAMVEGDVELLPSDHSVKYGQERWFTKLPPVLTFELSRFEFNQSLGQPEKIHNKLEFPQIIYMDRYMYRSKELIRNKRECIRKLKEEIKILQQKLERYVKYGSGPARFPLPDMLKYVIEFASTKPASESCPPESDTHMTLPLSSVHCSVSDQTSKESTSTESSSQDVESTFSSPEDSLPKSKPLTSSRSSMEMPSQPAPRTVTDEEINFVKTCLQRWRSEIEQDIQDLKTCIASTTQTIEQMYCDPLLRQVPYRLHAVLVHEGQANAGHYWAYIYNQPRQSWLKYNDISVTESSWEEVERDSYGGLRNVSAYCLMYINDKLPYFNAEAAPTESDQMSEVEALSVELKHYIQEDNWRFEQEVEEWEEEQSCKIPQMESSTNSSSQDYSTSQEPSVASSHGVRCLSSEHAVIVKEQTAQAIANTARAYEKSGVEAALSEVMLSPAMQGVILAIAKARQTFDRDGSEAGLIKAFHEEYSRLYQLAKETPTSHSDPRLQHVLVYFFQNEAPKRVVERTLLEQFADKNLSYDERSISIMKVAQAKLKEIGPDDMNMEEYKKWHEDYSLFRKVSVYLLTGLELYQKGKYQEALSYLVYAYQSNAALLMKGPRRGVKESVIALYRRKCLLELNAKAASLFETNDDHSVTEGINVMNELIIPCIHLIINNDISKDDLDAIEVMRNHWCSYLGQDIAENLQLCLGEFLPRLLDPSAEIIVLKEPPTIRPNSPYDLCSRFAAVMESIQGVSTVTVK
How it was run: as §1

Measured: log2 ratio of Biotin-Ahx-Ub-VS probe labelling

COc1cccc(CN(C)C(=O)CCl)c1
inactive: USP19 -0.352 | USP24 -0.497 | USP25 -0.669 | USP28 -0.772
